± gives the standard deviation of the averaged measurements.
test system: DLD1; assay: TCF/Wnt firefly luciferase reporter signal relative to plate median (fraction of plate median); higher = higher Wnt reporter signal; conditions: 10 µM; treatment time 24 h; reporter: 7TFP
Procedure, shortened: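 Values are the mean of two independent replicates of luminescence normalised to the plate median with webcellHTS2, using the additive method without log transformation. They come from colorectal cancer cell lines stably transduced with lentiviral TCF/Wnt firefly luciferase reporters (7TFP or TCF4/Wnt), seeded in 384-well plates. After 24 h the cells got kinase inhibitor library compounds at a final 10 µM for 24 h, and parallel plates were read for firefly luciferase or CellTiterGlo on a Tecan F500.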

Row | Compound | TCF/Wnt firefly luciferase reporter signal
1 | Cc1ccc(F)c(NC(=O)Nc2ccc(-c3cccc4[nH]nc(N)c34)cc2)c1 [Linifanib (ABT-869)] | 1.05 ± 0.086
2 | N#CC(=C(/N)Sc1ccccc1N)/C(C#N)=C(\N)Sc1ccccc1N | 1.73 ± 0.11
3 | c1cncc(CN2CCC(n3ncc4c(N5CCOCC5)nc(-c5ccc6[nH]ccc6c5)nc43)CC2)c1 | 0.532 ± 0.025
4 | CCn1c(-c2nonc2N)nc2c(C#CC(C)(C)O)ncc(OC[C@H]3CCCNC3)c21 | 1.05 ± 0.55

same assay, conditions: 10 µM; treatment time 24 h; reporter: TCF4/Wnt

Row | Compound | TCF/Wnt firefly luciferase reporter signal
5 | CC(C)(C)c1cc(/C=C(\C#N)C(N)=S)cc(C(C)(C)C)c1O [Tyrphostin AG 879 (AG 879)] | 1.04 ± 0.042
6 | C=CC(=O)Nc1cc2c(Nc3ccc(F)c(Cl)c3)ncnc2cc1OCCCN1CCOCC1 [CI-1033 (Canertinib)] | 0.601 ± 0.096
7 | NCC(=O)Nc1ccc(-n2nc(C(F)(F)F)cc2-c2ccc3c(ccc4ccccc43)c2)cc1 | 1.31 ± 0.34
8 | COc1ccc(-c2cc3c(C)nc(N)nc3n([C@H]3CC[C@H](OCCO)CC3)c2=O)cn1 | 0.533 ± 0.056
9 | Clc1ccc(C2(c3ccc(-c4cn[nH]c4)cc3)CCNCC2)cc1 | 0.883 ± 0.11
10 | C[S+]([O-])c1ccc(-c2nc(-c3ccc(F)cc3)c(-c3ccncc3)[nH]2)cc1 (centres undefined) | 0.884 ± 0.22
11 | C=CC(=O)Nc1ccc2ncnc(Nc3ccc(OCc4cccc(F)c4)c(Cl)c3)c2c1 | 0.879 ± 0.2
12 | CCn1nnc2c(N3CCOCC3)nc(-c3ccc(NC(=O)Nc4ccc(C(=O)N5CCN(C)CC5)cc4)cc3)nc21 | 1.19 ± 0.042
13 | O=c1cc(N2CCOCC2)oc2c(-c3cccc4c3sc3ccccc34)cccc12 | 1.16 ± 0.17
14 | Cc1cnc(Nc2ccc(N3CCN(C)CC3)cc2)nc1Nc1cccc(S(=O)(=O)NC(C)(C)C)c1 | 2.17 ± 0.035
15 | COc1ccc(S(=O)(=O)N(C(C)=O)c2ccccc2/C=C/c2cc[n+]([O-])cc2)cc1 | 1 ± 0.14
16 | COc1cc2ncnc(Nc3ccc(F)c(Cl)c3)c2cc1OCCCN1CCOCC1 [Gefitinib (Iressa)] | 0.812 ± 0.18
17 | CN1CCN(c2cccc(Nc3nc4c(-c5ccc(S(C)(=O)=O)cc5)cccn4n3)c2)CC1 | 1.03 ± 0.057
18 | CC(=O)Nc1nc(C)c(-c2ccc(Cl)c(S(=O)(=O)NCCO)c2)s1 | 1 ± 0.08
19 | CCC[C@H](NC(=O)/C(C#N)=C/c1cccc(Br)n1)c1ccccc1 | 0.0661 ± 0.016
20 | CCS(=O)(=O)c1cccc(-c2cc(C(=O)NC3CCN(C)CC3)c(C)c3[nH]c4ncc(C)cc4c23)c1 | 1.215 ± 0.0071
21 | CC(C)n1nc(-c2ccc3oc(N)nc3c2)c2c(N)ncnc21 | 0.509 ± 0.071
22 | COc1cc2c(N3CCN(C(=O)Nc4ccc(OC(C)C)cc4)CC3)ncnc2cc1OCCCN1CCCCC1 [Tandutinib (MLN518)] | 1.03 ± 0.028
23 | O=C1NC(=O)C(c2ccccc2[N+](=O)[O-])=C1Nc1ccc(O)c(Cl)c1 | 1.85 ± 0.45
24 | COc1cccc(-c2cc(=O)c3ccccc3o2)c1N | 1.62 ± 0.53

Row | Compound | TCF/Wnt firefly luciferase reporter signal
25 | Cc1ccc(NC(=O)c2ccc(CN3CCN(C)CC3)cc2)cc1Nc1nccc(-c2cccnc2)n1 [Imatinib (Gleevec)] | 1.55 ± 0.11
26 | COc1cc2c(Nc3ccc(NC(=O)c4ccccc4)cc3)ncnc2cc1OCCCN1CCOCC1 | 1.19 ± 0.2
27 | CC(C)CC(=O)Nc1n[nH]c2c1CN(C(=O)C1CCN(C)CC1)C2(C)C | 2.31 ± 0.37
28 | CNC(=O)Nc1ccc(-c2nc(N3CC4CCC(C3)O4)c3cnn(C4CCC5(CC4)OCCO5)c3n2)cc1 | 0.554 ± 0.12
29 | CCOc1cc2ncc(C#N)c(Nc3ccc(OCc4ccccn4)c(Cl)c3)c2cc1NC(=O)/C=C/CN(C)C [Neratinib (HKI-272)] | 0.763 ± 0.05
30 | N#CCNC(=O)c1ccc(-c2ccnc(Nc3ccc(N4CCOCC4)cc3)n2)cc1 | 1.16 ± 0.13
31 | Cc1ncc(-c2ccnc(Nc3ccc(S(C)(=O)=O)cc3)n2)n1C(C)C | 0.277 ± 0.063
32 | O=C(O)c1ccc2c(c1)nc(Nc1cccc(Cl)c1)c1ccncc12 [cx-4945 (Silmitasertib)] | 0.651 ± 0.2
33 | CC(=O)Nc1cccc(-n2c(=O)n(C3CC3)c(=O)c3c(Nc4ccc(I)cc4F)n(C)c(=O)c(C)c32)c1 | 1.39 ± 0.54
34 | Nc1ncnc2c1c(-c1cccc(OCc3ccccc3)c1)cn2C1CC(CN2CCCC2)C1 (centres undefined) | 0.755 ± 0.047
35 | COc1cc2c(Oc3ccc(NC(=O)C4(C(=O)Nc5ccc(F)cc5)CC4)cc3F)ccnc2cc1OCCCN1CCOCC1 | 0.568 ± 0.054
36 | CCN1CCN(c2ccc(Nc3cc(N(C)C(=O)Nc4c(Cl)c(OC)cc(OC)c4Cl)ncn3)cc2)CC1 | 1.06 ± 0.51
37 | Cc1[nH]c(/C=C2\C(=O)Nc3ccccc32)c(C)c1CCC(=O)O | 1.26 ± 0.41
38 | CN1CCN(c2ccc3nc(-c4c(N)c5c(F)cccc5[nH]c4=O)[nH]c3c2)CC1 [Dovitinib Dilactic acid (TKI258 Dilactic acid)] | 1.16 ± 0.16
39 | Cc1[nH]c(/C=C2\C(=O)Nc3ccc(S(=O)(=O)Cc4c(Cl)cccc4Cl)cc32)c(C)c1C(=O)N1CCC[C@@H]1CN1CCCC1 | 0.868 ± 0.16
40 | COc1cc(Nc2ncc(F)c(Nc3ccc4c(n3)NC(=O)C(C)(C)O4)n2)cc(OC)c1OC [R406(free base)] | 1.16 ± 0.13
41 | Cc1ccc(F)c(NC(=O)Nc2ccc(-c3cccc4[nH]nc(N)c34)cc2)c1 [Linifanib (ABT-869)] | 1.33 ± 0.31
42 | N#CC(=C(/N)Sc1ccccc1N)/C(C#N)=C(\N)Sc1ccccc1N | 1.27 ± 0.064
43 | c1cncc(CN2CCC(n3ncc4c(N5CCOCC5)nc(-c5ccc6[nH]ccc6c5)nc43)CC2)c1 | 0.607 ± 0.042
44 | CCn1c(-c2nonc2N)nc2c(C#CC(C)(C)O)ncc(OC[C@H]3CCCNC3)c21 | 1.22 ± 0.26
